Measurements published in PubChem BioAssay AID2058 (Sanford-Burnham Center for Chemical Genomics, 2009).
Out of some 290,000 compounds screened, about 150 (0.052%) were called active.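 The calls were made as follows: active = inhibition of at least 50% with at least 30 cells and total cytoplasm GFP at most 10,000,000; inconclusive = under 30 cells or total GFP of 10,000,000 plus; inactive = the rest.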 This excerpt belongs to a sample that is enriched for actives. Potency and affinity values are given separately.

Molecular target: G-protein coupled receptor 35 (Homo sapiens) (UniProt Q9HC97)
Assay: GPR35 antagonists blocking zaprinast-driven arrestin recruitment, primary screen, imaging, U2OS, beta-arrestin-GFP, zaprinast agonist (AID 2058)
Conditions: U2OS GPR35 beta-arrestin-GFP translocation imaging, zaprinast antagonism; at 10 µM; stronger effect = higher value

G-protein coupled receptor 35 (Homo sapiens), sequence (Q9HC97 whole entry, looked up): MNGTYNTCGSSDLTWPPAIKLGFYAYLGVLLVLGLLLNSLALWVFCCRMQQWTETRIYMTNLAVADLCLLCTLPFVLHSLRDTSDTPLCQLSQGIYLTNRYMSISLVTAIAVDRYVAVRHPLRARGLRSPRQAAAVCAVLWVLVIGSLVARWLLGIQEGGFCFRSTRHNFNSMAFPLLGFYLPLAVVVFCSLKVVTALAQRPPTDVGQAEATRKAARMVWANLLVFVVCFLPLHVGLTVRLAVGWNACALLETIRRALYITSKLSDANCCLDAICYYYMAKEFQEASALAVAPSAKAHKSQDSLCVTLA

SMILES | inhibition
O=C1/C(=C/c2ccc(Cl)cc2)NC(=S)N1Cc1cccnc1 | -2.2% (inactive)
Cc1[nH]c2ccccc2c1/C=C/c1cc[n+](C)cc1 | 71.2% (active)
CC(=O)NNC(=O)CN1C(=O)/C(=C/c2ccccc2)SC1=S | -0.2% (inactive)
O=C(/C=C\c1ccccc1)NCC(=O)N/N=C/c1ccc(O)cc1O | 10.7% (inactive)
O=C(NCCN1CCN(c2ccccc2)CC1)C1CCN(S(=O)(=O)N2CCOCC2)CC1 | 17.1% (inactive)
O=C(Cc1cccc2ccccc12)Nc1cc(Cl)ccc1C(=O)O | -3.5% (inactive)
COc1cc(/C=N/NC(=O)CC2(C)OCCCO2)ccc1OCc1ccccc1 | -7.2% (inactive)
COc1cccc(OC)c1OCc1cc(C2C3CCCC=C3C(C#N)=C(N)C2(C#N)C#N)c(C)cc1C (configuration not stated) | 7% (inactive)
N#C/C(=C/c1ccc(N2CCCCC2)o1)c1cccc(F)c1 | 55.7% (active)
CC(C)c1ccc(C(=O)NC(=S)Nc2ccc3[nH]c(=O)[nH]c3c2)cc1 | -6.7% (inactive)
O=C(NC(c1ccccc1)c1ccccc1)c1ccc(CO)cc1 | 7% (inactive)
CN1CC=C2C(C#N)=C(N)C(C#N)(C#N)[C@H](c3ccoc3)[C@H]2C1 | 74.6% (active)
Cc1ccc(OCCC(=O)NCCc2ccc(S(N)(=O)=O)cc2)cc1 | 21.9% (inactive)
CC(=O)c1cc2c(cc1N/C(=N/S(=O)(=O)c1ccccc1)c1ccc(Cl)cc1)OCO2 | 13.2% (inactive)
O=c1cc(CSCc2ccc(Cl)cc2)[nH]c(=O)[nH]1 | 2.3% (inactive)
NS(=O)(=O)c1cccc(C(=O)NC2CCSc3ccccc32)c1 (configuration not stated) | -7.4% (inactive)
COc1ccc(/C=C2/S/C(=N/N=C3\CC4CCC3(C)C4(C)C)NC2=O)cc1 (configuration not stated) | 1.4% (inactive)
N#C/C(=C/c1ccc(N2CCOCC2)o1)c1ccc(Cl)cc1 | -12.2% (inactive)
COc1cc(C(=S)N2CCOCC2)ccc1OC(=O)c1cc([N+](=O)[O-])c(C)c([N+](=O)[O-])c1 | 10.7% (inactive)
Cc1csc2c(N3CCC(C(=O)O)CC3)ncnc12 | -2.1% (inactive)
CC(NC(=O)CN1CCCC1)C12CC3CC(CC(C3)C1)C2 (configuration not stated) | 1.4% (inactive)
Cc1ccc(/C=C2/SC(=S)N(CCCC(=O)Nc3ccc(O)cc3)C2=O)cc1 | 36.2% (inactive)
CC(=O)N1CC=C2C(C#N)=C(N)C(C#N)(C#N)C(CCc3ccccc3)C2C1 (configuration not stated) | -5.1% (inactive)

SMILES | inhibition
O=S(=O)(Nc1nc2ccccc2nc1-[n+]1ccccc1)c1ccc(Cl)cc1 | -1.7% (inactive)
COC(=O)CSc1nc2ccc(NC(=O)c3ccccc3C(=O)N3CCOCC3)cc2s1 | -10.4% (inactive)
Cc1ccc(C2(COC(=O)C(C)C)CO2)c(OC(=O)C(C)C)c1 (configuration not stated) | 10.9% (inactive)
C(/C=C/C=C/Nc1ccccc1)=Nc1ccccc1 | 90.5% (active)
Cc1oc(=O)c(NC(=O)c2cccc(Cl)c2)cc1C(=O)c1ccccc1 | -3% (inactive)
COc1ccccc1OCCNC(=O)Nc1cc(F)c(F)cc1Cl | 3.6% (inactive)
COc1cc(C2C3CN(C)CC=C3C(C#N)=C(N)C2(C#N)C#N)ccc1OC(C)C (configuration not stated) | 16.1% (inactive)
CC1=C(C(=O)Nc2ccc(Cl)cc2C(=O)N2CCC(C(N)=O)CC2)SCCO1 | 16.5% (inactive)
COC(=O)c1sc(NC(=O)CSc2nnc(Cn3nnc4ccccc43)n2C)nc1C | 5.3% (inactive)
COc1ccc(OC)c(N(CC(=O)Nc2ccc3c(c2)OCCO3)S(C)(=O)=O)c1 | -8.2% (inactive)
CC(C)c1ccc(C2C3CSCC=C3C(C#N)=C(N)C2(C#N)C#N)cc1 (configuration not stated) | -18.5% (inactive)
CCCC(=O)N1CCN(c2nc3c(OC)ccc(Cl)c3s2)CC1 | 12.2% (inactive)
CCOC(=O)c1ccc(NC(=O)CCc2c(C)nc3ncnn3c2C)cc1 | 10.9% (inactive)
O=C(CCN1C(=O)/C(=C/c2ccc3c(c2)OCO3)SC1=S)Nc1cccc(C(=O)O)c1 | -7.5% (inactive)
O=C(NCc1nnc(SCc2ccc(F)cc2)n1-c1ccccc1)C12CC3CC(CC(C3)C1)C2 | -5.2% (inactive)
COc1ccc(NC(=O)/C(Cl)=C(/Cl)S(=O)Cc2ccccc2Cl)cn1 (configuration not stated) | 115% (active)
COc1cccc(C2N=C(c3ccccc3C)NO2)c1OC (configuration not stated) | 13.2% (inactive)
C=CCn1cc(/C=C/c2cc[n+](C)cc2)c2ccccc21 | 17.1% (inactive)
Cc1ccc(/C=C(\C#N)C(=O)NC(C)c2ccccc2)o1 (configuration not stated) | -5.7% (inactive)
CC(=O)N(Cc1cc2c(C)cc(C)cc2[nH]c1=O)C1CCCCC1 | 1.4% (inactive)
CCCCOC(=O)c1ccc(NC(=O)c2cc(Cl)c(Cl)cc2C(=O)O)cc1 | -5.9% (inactive)
COc1ccc2cc3cc(C(=O)N4CCN(c5ccccc5)CC4)oc3nc2c1 | 6% (inactive)
Cc1ccc(-c2nc3ncccc3n2O)cc1 | 2.4% (inactive)

SMILES | inhibition
CC(C)(C)c1ccc(/C=C2\CCn3c2nc2cc(C(=O)O)ccc2c3=O)cc1 | 17.9% (inactive)
CC(/C=C1\SC(=O)N(CCCC(=O)O)C1=O)=C\c1ccccc1 | -14.5% (inactive)
S=c1[nH]nc(COc2ccccc2)n1/N=C/c1c(Cl)cccc1Cl | 0.3% (inactive)
COC(=O)CN1C(=O)[C@H]2[C@@H](c3ccc(C)o3)N3C(=O)CN(CC4CC4)C(=O)[C@@]3(Cc3ccccc3)[C@H]2C1=O | 5.1% (inactive)
Cc1nc2c(C(=O)NCc3ccc4c(c3)OCO4)cnn2c(C)c1Cc1ccc(F)cc1Cl | -16.4% (inactive)
CCn1c2ccccc2c2cc(NC(=O)c3ccc([N+](=O)[O-])cc3)ccc21 | -16.2% (inactive)
CN(C)/C=C1\SC(=S)N(c2ccc(F)cc2)C1=O | 9.5% (inactive)
COC(=O)Cn1c(C)c(/C=C/c2cc[n+](C)cc2)c2ccccc21 | 17.9% (inactive)
CSc1ccc(-c2sc(Nc3ccccc3)n[n+]2-c2ccc(F)cc2)cc1 | -7.7% (inactive)
CC1=CC(C)(C)N(C)C(=O)N1c1ccc(Cl)cc1 | 20.7% (inactive)
COc1cc(/C=N/O)ccc1OCc1ccccc1Cl | -5.4% (inactive)
CCCc1c(O)nc(SCC(=O)NCc2ccco2)[nH]c1=O | -14.7% (inactive)
COCc1cc(/C=N\NC(=O)Cc2ccc(Cl)cc2)ccc1OC | 1.9% (inactive)
C[C@@H]1CC=C[C@H]2[C@H]1C(=O)N(Cc1ccccc1)[C@H]2c1ccc(F)c(-c2ccc(N(C)C)cc2)c1 | 17.6% (inactive)
COc1ccc2nc(N=NC3=C(O)CC(C)(C)CC3=O)sc2c1 | 0.7% (inactive)
CCOc1ccccc1CN1CCN(Cc2cccc3nonc23)CC1CCO (configuration not stated) | 28.2% (inactive)
CCC(Oc1ccc2ccccc2c1)C(=O)O (configuration not stated) | 6.8% (inactive)
CC(C)COc1ccc(-c2nnc(-c3ccncc3)o2)cc1 | 2.8% (inactive)
O=c1c(Cc2ccc(F)cc2)c(O)ccn1Cc1cccc(Cl)c1 | -9.1% (inactive)
CC(NC(=O)NC1CCCCC1)c1ccccc1 (configuration not stated) | 5.6% (inactive)
CCOC(=O)N1CC=C2C(C#N)=C(N)C(C#N)(C#N)[C@H](c3ccc(OCC)c(OCC)c3)[C@H]2C1 | -0.6% (inactive)
CNC(=O)/C=C1\NC(C)(C)Cc2c1ccc1ccccc21 | 7.2% (inactive)
CC(C)c1ccc(/C=C2\NC(=S)N(Cc3cccnc3)C2=O)cc1 | -2.8% (inactive)

SMILES | inhibition
c1ccc(-c2ccc(SCc3cccnc3)nn2)nc1 | -18.4% (inactive)
COc1ccc(/C=C2\SC(=S)N(CCCC(=O)Nc3ccc(C(=O)O)cc3)C2=O)cc1OC | 30% (inactive)
N#Cc1c(C(F)(F)F)cc(=O)[nH]c1SCC(=O)O | -12% (inactive)
CCOc1ccc(/C=C/C(=O)c2ccccc2)cc1 | 7% (inactive)
O=S(=O)(Nc1nc2ccccc2nc1Cl)c1ccc(Cl)cc1 | -9.2% (inactive)
N#C/C(=C/c1ccc(N2CCCCCC2)o1)c1cccc(F)c1 | 104% (active)
Cc1cccc(NC(=O)C2CCN(S(=O)(=O)c3cccc4nonc34)CC2)c1 | -1.2% (inactive)
CCOC(=O)C1=C(Cc2ccc(C)cc2)C(=O)c2ccccc2C1=O | 5% (inactive)
N=C1/C(=C\c2ccc(-c3cccc(Cl)c3)o2)C(=O)N=C2SC=C(c3ccccc3)N12 | -1.6% (inactive)
COC(=O)c1[nH]c2cccc(C)c2c1NC(=O)CN1CCN(C(=O)c2ccco2)CC1 | 21.8% (inactive)
COc1ccc(-c2nnc(-c3ccc(OCC(C)C)cc3)o2)cc1 | 4.6% (inactive)
C=CCCCCCCCCc1nc(SCC(C)=O)n[nH]1 | 18.4% (inactive)
CC(C)CCn1c(CN2CCOCC2)nc2c1c(=O)n(C)c(=O)n2C | -9.6% (inactive)
Cc1c(NC(=S)N/N=C/c2ccc(N(C)C)cc2)c(=O)n(-c2ccccc2)n1C | 5.5% (inactive)
O=C1c2ccc([N+](=O)[O-])cc2NC(c2ccco2)N1/N=C/c1ccco1 (configuration not stated) | -4.6% (inactive)
Cn1c(SCc2ccc(Br)cc2)nc2c(c1=O)SCC2 | -9.1% (inactive)
O=C(CCN1C(=O)/C(=C\c2ccccc2)SC1=S)Nc1ccc(C(=O)O)cc1 | 27.2% (inactive)
O=C(Nc1ccc(C2=NCCN2)cc1)c1ccc(Cl)c(C(=O)Nc2ccc(C3=NCCN3)cc2)c1 | 13.7% (inactive)
CCCS(=O)(=O)c1c(S(=O)(=O)CCC)c2c3ccccc3ccn2c1C(N)=O | -10.5% (inactive)
COc1ccc(C(=O)/C=C/c2ccc(N(C)C)cc2)c(OC)c1 | 21.5% (inactive)
O=C(c1cc(-c2ccccc2Cl)nc2ccccc12)N1CCOCC1 | 10.1% (inactive)
CCN(CC)c1ccc(/C=C2\SC(=O)N(C(C)C)C2=O)o1 | 102% (active)
N#Cc1ccccc1NC(=O)CNc1ccccc1N1CCCCC1 | 19.6% (inactive)
